Data as given in PubChem BioAssay (EPA / NIEHS).
The source made the active and inactive calls. How the source made its calls: active means hit-call score of the fitted dose curve at least 0.9, where 1 is the maximum; inactive means score below 0.9.

Tests used:
Conditions in all cases: mRNA level, 48 h; actives raise or lower the signal
CYP2C8 (gene 1558) = test: LTEA_HepaRG_CYP2C8: Life Technologies and Expression Analysis (LTEA) Assay for CYP2C8 using HepaRG (AID 2283483)
Outline: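 Differentiated HepaRG cells in serum-free induction medium exposed 48 h in duplicate to 8 half-log concentrations from 100 uM in 0.5% DMSO. CYP2C8 mRNA by qRT-PCR normalized to ACTB, GAPDH, POLR2A; bidirectional fit versus DMSO.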

CYP2C9 (gene 1559) = test: LTEA_HepaRG_CYP2C9: Life Technologies and Expression Analysis (LTEA) Assay for CYP2C9 using HepaRG (AID 2283484)
Outline: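 Differentiated human HepaRG cells in serum-free induction medium were exposed 48 h to chemicals in 8-point half-log series from 100 uM (0.5% DMSO), in duplicate. CYP2C9 mRNA was measured by qRT-PCR, normalized to ACTB/GAPDH/POLR2A, with bidirectional fitting versus DMSO.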

CYP2E1 (gene 1571) = test: LTEA_HepaRG_CYP2E1: Life Technologies and Expression Analysis (LTEA) Assay for CYP2E1 using HepaRG (AID 2283485)
Outline: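 HepaRG cells in serum-free induction medium exposed 48 h to test chemicals, 8 half-log concentrations up to 100 uM in 0.5% DMSO, duplicate. CYP2E1 mRNA by qRT-PCR, normalized to ACTB, GAPDH, POLR2A; bidirectional fit versus DMSO.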

CYP4A11 (gene 1579) = test: LTEA_HepaRG_CYP4A11: Life Technologies and Expression Analysis (LTEA) Assay for CYP4A11 using HepaRG (AID 2283486)
Outline: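 HepaRG, 48 h chem exposure, 8 conc (100 uM top, half-log), 0.5% DMSO vehicle; qRT-PCR readout, housekeeping-gene normalized; bidirectional curve fit vs DMSO baseline.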

[1] = read-out: Cytochrome P450 3A4 (Homo sapiens) (UniProt P08684); test: LTEA_HepaRG_CYP3A4: Life Technologies and Expression Analysis (LTEA) Assay for CYP3A4 using HepaRG (AID 2283487)
Outline: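 Differentiated HepaRG cells, plated 48 h, then dosed 48 h in serum-free induction medium with 0.5% DMSO, 8 half-log concentrations up to 100 uM, duplicate. CYP3A4 mRNA by qRT-PCR, normalized to ACTB/GAPDH/POLR2A; bidirectional fit versus DMSO.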

[2] = read-out: DNA damage-inducible transcript 3 (DDIT3), DDIT3 (gene 1649); test: LTEA_HepaRG_DDIT3: Life Technologies and Expression Analysis (LTEA) Assay for DNA damage-inducible transcript 3 (DDIT3) using HepaRG (AID 2283488)
Outline: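 Differentiated human HepaRG cells in serum-free induction medium were exposed in duplicate for 48 h to 8 concentrations (top 100 uM, half-log steps, 0.5% DMSO). DDIT3 mRNA measured by TaqMan qRT-PCR, normalized to ACTB/GAPDH/POLR2A; bidirectional fit versus DMSO.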

[3] = read-out: Pro-epidermal growth factor (Homo sapiens) (UniProt P01133); test: LTEA_HepaRG_EGF: Life Technologies and Expression Analysis (LTEA) Assay for Epidermal growth factor (EGF) using HepaRG (AID 2283489)
Outline: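 HepaRG, 48 h dosing, 100 uM top, half-log x8, 0.5% DMSO. Readout: TaqMan qRT-PCR (Fluidigm array), housekeeping-normalized. Gain or loss of signal fit vs DMSO.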

[4] = read-out: Early growth response protein 1 (EGR1) transcription factor, EGR1 (gene 1958); test: LTEA_HepaRG_EGR1: Life Technologies and Expression Analysis (LTEA) Assay for Early growth response protein 1 (EGR1) transcription factor using HepaRG (AID 2283490)
Outline: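 Differentiated HepaRG cells in serum-free induction medium exposed 48 hours, duplicate, to 8 half-log concentrations up to 100 uM in 0.5% DMSO. EGR1 mRNA measured by TaqMan qRT-PCR, normalized to ACTB, GAPDH, POLR2A; bidirectional fit versus DMSO.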

[5] = read-out: Ezrin (EZR), EZR (gene 7430); test: LTEA_HepaRG_EZR: Life Technologies and Expression Analysis (LTEA) Assay for Ezrin (EZR) using HepaRG (AID 2283491)
Outline: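 EZR transcript levels came from Fluidigm qRT-PCR and were normalized to three housekeeping genes after 48 h chemical exposure of HepaRG cells. Dosing used an 8-point half-log series with a 100 uM top concentration in 0.5% DMSO, tested in duplicate; both directions were fitted versus vehicle.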

[6] = read-out: Cytochrome P450 3A7 (Homo sapiens) (UniProt P24462); test: LTEA_HepaRG_CYP3A7: Life Technologies and Expression Analysis (LTEA) Assay for CYP3A7 using HepaRG (AID 2283492)
Outline: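 Human HepaRG liver cells, 48 h post-plating, switched to serum-free induction medium and exposed in duplicate for 48 h. Dosing: 100 uM top, half-log dilutions, 8 points, 0.5% DMSO vehicle. Read-out: CYP3A7 mRNA, gain or loss fitted against DMSO baseline.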

CYP3A5 (gene 1577) = test: LTEA_HepaRG_CYP3A5: Life Technologies and Expression Analysis (LTEA) Assay for CYP3A5 using HepaRG (AID 2283493)
Outline: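 Differentiated HepaRG cells in serum-free induction medium were dosed 48 h with test chemicals (8-point half-log series, top 100 uM, 0.5% DMSO, duplicate). CYP3A5 mRNA measured by qRT-PCR, normalized to ACTB, GAPDH, POLR2A; bidirectional fit versus DMSO.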

[7] = read-out: Fatty Acid-Binding Protein 1 (FABP1), FABP1 (gene 2168); test: LTEA_HepaRG_FABP1: Life Technologies and Expression Analysis (LTEA) Assay for Fatty Acid-Binding Protein 1 (FABP1) using HepaRG (AID 2283494)
Outline: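 Differentiated human HepaRG cells exposed 48 h in serum-free induction medium to eight half-log concentrations up to 100 uM (0.5% DMSO), duplicate. FABP1 mRNA by qRT-PCR, normalised to ACTB, GAPDH, POLR2A; bidirectional fitting against DMSO.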

[8] = read-out: Cytochrome P450 4A22 (Homo sapiens) (UniProt Q5TCH4); test: LTEA_HepaRG_CYP4A22: Life Technologies and Expression Analysis (LTEA) Assay for Cytochrome P450 4A22 (CYP4A22) using HepaRG (AID 2283495)
Outline: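 Readout is CYP4A22 transcript induction or loss, quantified by qRT-PCR and normalized to ACTB, GAPDH and POLR2A. Human HepaRG cells receive test chemicals for 48 h at eight half-log concentrations from 100 uM in 0.5% DMSO.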

[9] = read-out: Cytochrome P450 7A1 (Homo sapiens) (UniProt P22680); test: LTEA_HepaRG_CYP7A1: Life Technologies and Expression Analysis (LTEA) Assay for Cytochrome P450 7A1 (CYP7A1) using HepaRG (AID 2283496)
Outline: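 Gene expression endpoint in human HepaRG liver cells treated for 48 h with test chemicals (up to 100 uM, 0.5% DMSO). Values come from bidirectional concentration-response fitting versus DMSO.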

[10] = read-out: Glutathione S-Transferase (GSTA2), GSTA2 (gene 2939); test: LTEA_HepaRG_GSTA2: Life Technologies and Expression Analysis (LTEA) Assay for Glutathione S-Transferase (GSTA2) using HepaRG (AID 2283497)
Outline: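 Differentiated human HepaRG cells were exposed in duplicate for 48 h in serum-free induction medium, 8 points from 100 uM top in half-log steps, 0.5% DMSO. GSTA2 mRNA was measured by TaqMan qRT-PCR, normalized to ACTB, GAPDH and POLR2A; bidirectional fit versus DMSO.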

[11] = read-out: Glutamate-cysteine ligase catalytic (GCLC), GCLC (gene 2729); test: LTEA_HepaRG_GCLC: Life Technologies and Expression Analysis (LTEA) Assay for Glutamate-cysteine ligase catalytic (GCLC) using HepaRG (AID 2283498)
Outline: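 Differentiated HepaRG cells exposed 48 h in serum-free induction medium, eight-point half-log series topping at 100 uM in 0.5% DMSO, duplicates. GCLC mRNA by qRT-PCR normalized to ACTB, GAPDH and POLR2A, fitted bidirectionally versus DMSO.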

[12] = read-out: growth arrest and DNA damage 45 (GADD45G), GADD45G (gene 10912); test: LTEA_HepaRG_GADD45G: Life Technologies and Expression Analysis (LTEA) Assay for growth arrest and DNA damage 45 (GADD45G) using HepaRG (AID 2283499)
Outline: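 Gain or loss of GADD45G mRNA, quantified by TaqMan qRT-PCR against three housekeeping genes, is fitted in both directions relative to 0.5% DMSO. Human HepaRG cultures receive test chemical for 48 h at up to 100 uM.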

[13] = read-out: Glutamate-cysteine ligase regulatory (GCLM), GCLM (gene 2730); test: LTEA_HepaRG_GCLM: Life Technologies and Expression Analysis (LTEA) Assay for Glutamate-cysteine ligase regulatory (GCLM) using HepaRG (AID 2283500)
Outline: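 Differentiated human HepaRG cells exposed 48 h in serum-free induction medium to 8-point half-log concentrations (top 100 uM, 0.5% DMSO), in duplicate. GCLM mRNA quantified by qRT-PCR, normalized to ACTB, GAPDH, POLR2A; bidirectional fitting versus DMSO.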

[14] = read-out: Heat shock 70 kDa protein 1 (HSPA1A), gene 3303; test: LTEA_HepaRG_HSPA1A: Life Technologies and Expression Analysis (LTEA) Assay for Heat shock 70 kDa protein 1 (HSPA1A) using HepaRG (AID 2283502)
Outline: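 Differentiated human HepaRG cells in serum-free induction medium were exposed in duplicate for 48 h to eight concentrations (top 100 uM, half-log steps, 0.5% DMSO). HSPA1A mRNA was quantified by qRT-PCR, normalized to ACTB, GAPDH and POLR2A, and fitted bidirectionally against DMSO.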

[15] = read-out: Glutathione S-transferase M3 (GSTM3), GSTM3 (gene 2947); test: LTEA_HepaRG_GSTM3: Life Technologies and Expression Analysis (LTEA) Assay for Glutathione S-transferase M3 (GSTM3) using HepaRG (AID 2283501)
Outline: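 HepaRG, plated 48 h, then serum-free induction medium; test chemical 48 h, duplicate; 100 uM top, half-log x8, 0.5% DMSO. Read-out: GSTM3 mRNA (TaqMan qRT-PCR, Fluidigm array). Bidirectional fit vs DMSO.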

Cytochrome P450 3A7 (Homo sapiens), sequence (P24462 whole entry, looked up): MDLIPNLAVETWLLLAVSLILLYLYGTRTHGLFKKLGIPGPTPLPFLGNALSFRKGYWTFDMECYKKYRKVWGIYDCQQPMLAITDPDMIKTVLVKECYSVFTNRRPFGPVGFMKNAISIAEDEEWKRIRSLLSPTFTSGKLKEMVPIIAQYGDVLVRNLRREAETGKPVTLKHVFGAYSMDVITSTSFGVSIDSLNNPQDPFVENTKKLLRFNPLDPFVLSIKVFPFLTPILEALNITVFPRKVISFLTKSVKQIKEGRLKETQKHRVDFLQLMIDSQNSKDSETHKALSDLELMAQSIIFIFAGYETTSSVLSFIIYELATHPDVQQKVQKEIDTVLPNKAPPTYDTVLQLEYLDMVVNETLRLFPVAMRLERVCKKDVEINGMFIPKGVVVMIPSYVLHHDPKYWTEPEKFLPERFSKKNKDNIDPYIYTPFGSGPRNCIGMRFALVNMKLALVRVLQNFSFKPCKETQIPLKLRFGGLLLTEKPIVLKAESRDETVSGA
Cytochrome P450 3A4 (Homo sapiens), sequence (P08684 whole entry, looked up): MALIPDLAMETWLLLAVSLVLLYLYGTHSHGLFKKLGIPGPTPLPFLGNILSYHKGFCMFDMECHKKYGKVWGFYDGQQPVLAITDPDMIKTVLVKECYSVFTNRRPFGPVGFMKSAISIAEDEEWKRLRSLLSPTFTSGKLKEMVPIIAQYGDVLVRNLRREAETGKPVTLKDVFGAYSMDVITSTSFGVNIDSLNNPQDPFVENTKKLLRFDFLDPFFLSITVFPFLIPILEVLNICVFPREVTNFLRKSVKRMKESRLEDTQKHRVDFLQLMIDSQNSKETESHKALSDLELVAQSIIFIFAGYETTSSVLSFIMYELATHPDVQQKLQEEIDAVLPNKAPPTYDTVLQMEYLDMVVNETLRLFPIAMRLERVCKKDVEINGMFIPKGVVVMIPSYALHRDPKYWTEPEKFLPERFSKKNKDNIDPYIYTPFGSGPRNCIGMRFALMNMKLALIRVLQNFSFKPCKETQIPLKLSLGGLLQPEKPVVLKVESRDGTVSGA

## CCCCN(CC)c1c([N+](=O)[O-])cc(C(F)(F)F)cc1[N+](=O)[O-]
CYP2C8 (gene 1558)
  outcome: inactive
CYP2C9 (gene 1559)
  outcome: inactive
CYP2E1 (gene 1571)
  outcome: inactive
CYP4A11 (gene 1579)
  outcome: inactive
[1]
  AC50: 23.2 µM (active)
[2]
  outcome: inactive
[3]
  outcome: inactive
[4]
  outcome: inactive
[5]
  outcome: inactive
[6]
  outcome: inactive
CYP3A5 (gene 1577)
  outcome: inactive
[7]
  outcome: inactive
[8]
  outcome: inactive
[9]
  outcome: inactive
[10]
  outcome: inactive
[11]
  outcome: inactive
[12]
  outcome: inactive
[13]
  outcome: inactive
[14]
  outcome: inactive

## Cc1ccn2nc(S(=O)(=O)Nc3c(F)cccc3F)nc2n1
CYP2C8 (gene 1558)
  outcome: inactive
CYP2C9 (gene 1559)
  outcome: inactive
CYP2E1 (gene 1571)
  outcome: inactive
CYP4A11 (gene 1579)
  outcome: inactive
[1]
  AC50: 40.5 µM (active)
[2]
  outcome: inactive
[3]
  outcome: inactive
[4]
  outcome: inactive
[5]
  outcome: inactive
[6]
  outcome: inactive
[7]
  outcome: inactive
[8]
  outcome: inactive
[9]
  outcome: inactive
[10]
  outcome: inactive
[11]
  outcome: inactive
[12]
  outcome: inactive
[13]
  outcome: inactive
[14]
  outcome: inactive

## Cc1nn(-c2cc(NS(C)(=O)=O)c(Cl)cc2Cl)c(=O)n1C(F)F
CYP2C8 (gene 1558)
  outcome: inactive
CYP2C9 (gene 1559)
  outcome: inactive
CYP2E1 (gene 1571)
  AC50: 12.8 µM (active)
CYP4A11 (gene 1579)
  outcome: inactive
[1]
  AC50: 3.03 µM (active)
[2]
  outcome: inactive
[3]
  outcome: inactive
[4]
  outcome: inactive
[5]
  outcome: inactive
[6]
  AC50: 7.34 µM (active)
[7]
  outcome: inactive
[8]
  outcome: inactive
[9]
  outcome: inactive
[10]
  outcome: inactive
[12]
  outcome: inactive
[13]
  outcome: inactive
[15]
  outcome: inactive
[14]
  outcome: inactive

## CCCOc1nn(C(=O)NS(=O)(=O)c2ccccc2C(=O)OC)c(=O)n1C
CYP2C8 (gene 1558)
  outcome: inactive
CYP2C9 (gene 1559)
  outcome: inactive
CYP2E1 (gene 1571)
  outcome: inactive
CYP4A11 (gene 1579)
  outcome: inactive
[1]
  outcome: inactive
[2]
  outcome: inactive
[3]
  outcome: inactive
[4]
  outcome: inactive
[5]
  outcome: inactive
[6]
  outcome: inactive
CYP3A5 (gene 1577)
  outcome: inactive
[7]
  outcome: inactive
[8]
  outcome: inactive
[9]
  outcome: inactive
[10]
  outcome: inactive
[12]
  outcome: inactive
[13]
  outcome: inactive
[14]
  outcome: inactive

## CN(C)C(=O)Nc1cccc(C(F)(F)F)c1
CYP2C8 (gene 1558)
  AC50: 12.1 µM (active)
CYP2C9 (gene 1559)
  outcome: inactive
CYP2E1 (gene 1571)
  AC50: 50 µM (active)
CYP4A11 (gene 1579)
  outcome: inactive
[1]
  AC50: 10.4 µM (active)
[2]
  outcome: inactive
[3]
  outcome: inactive
[4]
  outcome: inactive
[5]
  outcome: inactive
[6]
  AC50: 7.66 µM (active)
[7]
  outcome: inactive
[8]
  outcome: inactive
[9]
  outcome: inactive
[10]
  outcome: inactive
[12]
  outcome: inactive
[13]
  outcome: inactive
[15]
  outcome: inactive
[14]
  outcome: inactive

## CCOP(=O)(OCC)Oc1cc(C)nc(C(C)C)n1
CYP2C8 (gene 1558)
  outcome: inactive
CYP2C9 (gene 1559)
  outcome: inactive
CYP2E1 (gene 1571)
  outcome: inactive
CYP4A11 (gene 1579)
  outcome: inactive
[1]
  outcome: inactive
[2]
  outcome: inactive
[3]
  outcome: inactive
[4]
  outcome: inactive
[5]
  outcome: inactive
[6]
  outcome: inactive
CYP3A5 (gene 1577)
  outcome: inactive
[7]
  outcome: inactive
[9]
  outcome: inactive
[10]
  outcome: inactive
[11]
  outcome: inactive
[12]
  outcome: inactive
[13]
  outcome: inactive
[15]
  outcome: inactive
[14]
  outcome: inactive
